What is called inhibition is the change of the read-out against control, counted positive when it falls.

From ChEMBL document CHEMBL1961873, “Compounds: GSK PKIS; Assays: Nanosyn kinase panel” (2012) come the findings set out here.

The target in assay [1] is 5'-AMP-activated protein kinase catalytic subunit alpha-2 (Homo sapiens) (UniProt P54646). The following applies: at 1 µM.
The target of assay [2] is T1, NUAK family SNF1-like kinase 1 (Homo sapiens) (UniProt O60285).
T1 sequence (whole entry): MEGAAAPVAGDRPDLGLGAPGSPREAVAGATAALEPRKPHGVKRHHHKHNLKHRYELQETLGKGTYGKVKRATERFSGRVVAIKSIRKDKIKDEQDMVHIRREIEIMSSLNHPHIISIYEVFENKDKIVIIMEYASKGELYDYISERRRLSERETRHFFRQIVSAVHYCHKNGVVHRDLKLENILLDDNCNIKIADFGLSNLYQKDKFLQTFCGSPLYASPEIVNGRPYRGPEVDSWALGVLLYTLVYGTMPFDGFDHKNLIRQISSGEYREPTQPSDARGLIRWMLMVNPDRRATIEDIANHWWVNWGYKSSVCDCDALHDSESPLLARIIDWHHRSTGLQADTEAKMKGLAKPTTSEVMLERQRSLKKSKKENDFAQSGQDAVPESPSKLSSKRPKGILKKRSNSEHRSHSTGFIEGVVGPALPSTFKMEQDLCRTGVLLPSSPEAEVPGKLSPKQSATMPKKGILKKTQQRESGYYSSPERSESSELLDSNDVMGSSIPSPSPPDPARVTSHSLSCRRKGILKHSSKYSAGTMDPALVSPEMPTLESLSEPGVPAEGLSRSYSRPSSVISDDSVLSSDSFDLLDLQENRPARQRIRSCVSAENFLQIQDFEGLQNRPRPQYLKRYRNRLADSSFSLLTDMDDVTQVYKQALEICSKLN
The settings on record: at 0.1 µM.

For assay [3], the target named is T1, NUAK family SNF1-like kinase 1 (Homo sapiens). The following applies: at 1 µM.
Assay [4] concerns the target T2, Serine/threonine-protein kinase BRSK1 (Homo sapiens) (UniProt Q8TDC3).
T2 sequence (whole entry): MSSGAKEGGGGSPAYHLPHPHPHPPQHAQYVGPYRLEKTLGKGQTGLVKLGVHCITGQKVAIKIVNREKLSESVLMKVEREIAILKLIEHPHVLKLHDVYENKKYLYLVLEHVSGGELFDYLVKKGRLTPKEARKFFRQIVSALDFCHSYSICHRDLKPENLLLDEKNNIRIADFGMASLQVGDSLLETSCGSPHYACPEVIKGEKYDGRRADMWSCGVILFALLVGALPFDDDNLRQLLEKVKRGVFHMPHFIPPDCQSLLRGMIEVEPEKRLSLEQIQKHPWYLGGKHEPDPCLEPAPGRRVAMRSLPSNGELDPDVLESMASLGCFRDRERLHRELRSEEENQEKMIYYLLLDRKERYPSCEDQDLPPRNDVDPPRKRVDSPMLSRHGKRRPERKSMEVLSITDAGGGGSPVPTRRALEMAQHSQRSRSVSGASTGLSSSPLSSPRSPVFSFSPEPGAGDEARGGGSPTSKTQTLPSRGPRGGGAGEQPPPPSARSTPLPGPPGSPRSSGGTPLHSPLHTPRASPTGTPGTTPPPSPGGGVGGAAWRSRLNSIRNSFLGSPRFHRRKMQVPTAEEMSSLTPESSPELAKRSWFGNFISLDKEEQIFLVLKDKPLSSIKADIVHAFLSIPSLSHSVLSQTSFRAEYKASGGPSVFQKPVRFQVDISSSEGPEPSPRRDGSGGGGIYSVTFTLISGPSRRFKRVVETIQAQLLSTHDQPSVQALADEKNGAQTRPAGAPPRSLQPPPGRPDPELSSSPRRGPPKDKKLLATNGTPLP
The following applies: at 0.1 µM.

Assay [5] deals with T2, Serine/threonine-protein kinase BRSK1 (Homo sapiens). The following applies: at 1 µM.
Assay [6] has as its target T3, Serine/threonine-protein kinase BRSK2 (Homo sapiens) (UniProt Q8IWQ3).
T3 sequence (whole entry): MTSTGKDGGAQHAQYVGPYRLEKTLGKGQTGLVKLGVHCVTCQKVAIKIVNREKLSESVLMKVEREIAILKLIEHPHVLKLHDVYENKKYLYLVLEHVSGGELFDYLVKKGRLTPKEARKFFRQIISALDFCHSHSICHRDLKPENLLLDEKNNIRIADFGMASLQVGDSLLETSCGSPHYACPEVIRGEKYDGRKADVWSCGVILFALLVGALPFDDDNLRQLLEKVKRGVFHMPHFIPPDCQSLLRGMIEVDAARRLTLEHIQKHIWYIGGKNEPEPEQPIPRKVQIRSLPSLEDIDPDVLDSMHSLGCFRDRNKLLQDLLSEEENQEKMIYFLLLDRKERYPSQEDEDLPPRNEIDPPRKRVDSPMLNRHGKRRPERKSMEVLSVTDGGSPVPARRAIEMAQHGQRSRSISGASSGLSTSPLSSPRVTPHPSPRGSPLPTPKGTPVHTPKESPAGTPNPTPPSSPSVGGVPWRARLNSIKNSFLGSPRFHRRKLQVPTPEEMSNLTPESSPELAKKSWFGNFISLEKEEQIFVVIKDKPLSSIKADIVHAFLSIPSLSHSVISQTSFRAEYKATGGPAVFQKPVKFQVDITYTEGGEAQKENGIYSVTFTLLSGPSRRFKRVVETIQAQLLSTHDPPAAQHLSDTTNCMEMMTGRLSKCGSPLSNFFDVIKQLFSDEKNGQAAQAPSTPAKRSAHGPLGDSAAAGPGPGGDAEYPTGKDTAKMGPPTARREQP
The settings on record: at 0.1 µM.

The target of assay [7] is T3, Serine/threonine-protein kinase BRSK2 (Homo sapiens). The settings on record: at 1 µM.
Assay [8] addresses Calcium/calmodulin-dependent protein kinase type 1D (Homo sapiens) (UniProt Q8IU85). The settings on record: at 0.1 µM.
For assay [9] the target is unchanged. The following applies: at 1 µM.
Assay [10] deals with Calcium/calmodulin-dependent protein kinase type II subunit alpha (Homo sapiens) (UniProt Q9UQM7). The settings on record: at 0.1 µM.

Structures are written as SMILES. Where “and” joins values, the source holds several entries; their conditions need not be identical. Equal values may be shown once.

Sequence of 5'-AMP-activated protein kinase catalytic subunit alpha-2 (Homo sapiens) (P54646 whole entry, looked up): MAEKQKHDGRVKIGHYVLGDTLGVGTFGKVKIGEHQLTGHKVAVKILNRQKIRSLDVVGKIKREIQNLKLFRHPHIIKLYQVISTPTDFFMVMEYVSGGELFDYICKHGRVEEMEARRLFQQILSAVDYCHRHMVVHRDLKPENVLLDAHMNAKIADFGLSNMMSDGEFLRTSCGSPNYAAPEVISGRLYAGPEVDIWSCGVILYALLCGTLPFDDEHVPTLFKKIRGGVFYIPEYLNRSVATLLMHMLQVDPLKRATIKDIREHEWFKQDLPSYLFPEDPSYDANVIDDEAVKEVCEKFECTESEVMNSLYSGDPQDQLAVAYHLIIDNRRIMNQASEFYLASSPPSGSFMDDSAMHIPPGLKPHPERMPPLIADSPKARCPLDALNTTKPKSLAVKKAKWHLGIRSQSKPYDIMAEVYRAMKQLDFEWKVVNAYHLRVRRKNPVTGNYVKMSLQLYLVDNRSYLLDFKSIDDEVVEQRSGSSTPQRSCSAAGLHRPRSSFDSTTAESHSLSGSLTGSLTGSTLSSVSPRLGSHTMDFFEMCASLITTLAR
Sequence of Calcium/calmodulin-dependent protein kinase type 1D (Homo sapiens) (Q8IU85 whole entry, looked up): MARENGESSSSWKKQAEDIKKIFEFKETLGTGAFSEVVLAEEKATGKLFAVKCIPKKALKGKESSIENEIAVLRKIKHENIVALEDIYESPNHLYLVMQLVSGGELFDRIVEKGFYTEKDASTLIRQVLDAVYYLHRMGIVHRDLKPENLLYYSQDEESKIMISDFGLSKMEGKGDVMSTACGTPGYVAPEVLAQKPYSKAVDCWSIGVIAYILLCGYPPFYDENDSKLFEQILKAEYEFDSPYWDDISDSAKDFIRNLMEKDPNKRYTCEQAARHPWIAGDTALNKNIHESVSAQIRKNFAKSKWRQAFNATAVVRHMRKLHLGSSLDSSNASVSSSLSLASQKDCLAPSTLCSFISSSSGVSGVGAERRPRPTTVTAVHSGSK
Sequence of Calcium/calmodulin-dependent protein kinase type II subunit alpha (Homo sapiens) (Q9UQM7 whole entry): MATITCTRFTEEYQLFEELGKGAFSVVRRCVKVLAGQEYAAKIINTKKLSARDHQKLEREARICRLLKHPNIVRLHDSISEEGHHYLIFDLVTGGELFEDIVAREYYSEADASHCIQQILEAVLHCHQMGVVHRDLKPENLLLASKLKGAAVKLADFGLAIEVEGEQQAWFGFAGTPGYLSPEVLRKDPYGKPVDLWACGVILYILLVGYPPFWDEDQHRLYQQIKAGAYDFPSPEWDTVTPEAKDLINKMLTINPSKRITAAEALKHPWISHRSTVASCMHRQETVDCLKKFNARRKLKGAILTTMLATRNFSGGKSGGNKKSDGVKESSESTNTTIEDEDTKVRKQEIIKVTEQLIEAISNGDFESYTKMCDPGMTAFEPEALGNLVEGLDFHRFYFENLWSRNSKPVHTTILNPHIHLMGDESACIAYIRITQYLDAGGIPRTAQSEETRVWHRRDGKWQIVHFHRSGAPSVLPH

On to `Fc1cccc(COc2ccc(Nc3ncncc3C#Cc3ccccc3)cc2Cl)c1`, for which the inhibition in assay [1] was 2.35%; in assay [2], 1.2%; in assay [3] it was 3.38%; in [4] it was -0.12%; in assay [5], 3.27%; in assay [6], 0.86%. In addition, the inhibition in [7] was 4.6%; in assay [8], -0.31%; in assay [9] it was -0.49%; in assay [10], 4.42%.

Take `CS(=O)(=O)CCNCc1ccoc1-c1ccc2ncnc(Nc3ccc(OCc4ccccc4)cc3)c2c1`: the inhibition in assay [1] is 1.14%; in assay [2], 2.3%; in [3], 2.12%; in assay [4] it was -0.34%; in [5], -0.87%; in assay [6], 0.28%. Further, the inhibition is 1.27% in assay [7], -0.18% in assay [8], -0.02% in assay [9] and -0.63% in [10].

`CCS(=O)(=O)c1ccc(OC)c(Nc2ncc(-c3cccc(C(C)=O)c3)o2)c1`: the inhibition in assay [1] was 3.65%; in [2] it was 2.25%; in assay [3], 4.46%; in assay [4] it was -0.38%; in assay [5], 3.68%; in assay [6], 1.58%. Also, the inhibition is 4.09% in assay [7], 0.3% in assay [8], -0.69% in assay [9] and 2.75% in assay [10].

Consider `CCn1c(-c2nonc2N)nc2cncc(C(=O)NCCNC)c21`, for which the inhibition is 4.46% in assay [1]; -0.78% in [2]; 2.03% in assay [3]; 0.66% in assay [4]; 6.23% in assay [5]; 2.51% in assay [6]. Moreover, the inhibition was 9.29% in assay [7], -0.23% in [8], 0.83% in [9] and 2.44% in [10].

Take `CCS(=O)(=O)c1ccc(OC)c(Nc2ncc(-c3cccc(F)c3)o2)c1`: the inhibition is 5.58% in [1]; 0.71% in assay [2]; 12.5% in assay [3]; 1.15% in assay [4]; -0.68% in assay [5]; 1.63% in [6]. Besides, the inhibition was 3.22% in assay [7], 0.89% in assay [8], 2.56% in assay [9] and 2.75% in assay [10].

Turning to `NC(=O)c1ccc2c(-c3ccnc(NCCCO)n3)c(-c3ccc(F)cc3)nn2c1`, the inhibition in assay [1] is 4.65%; in [2], 2.9%; in [3], 4.34%; in assay [4] it was 2.91%; in assay [5] it was 4.68%; in assay [6], 2.27%. Further, the inhibition is 3.75% in assay [7], -0.23% in assay [8], 1.6% in [9] and 3.83% in assay [10].

Turning to `CS(=O)(=O)Nc1ccc(-c2cc(-c3ccccc3)cc(C(N)=O)c2N)cc1`, the inhibition in assay [1] is 1.49%; in assay [2], -2.25%; in [3], 1.62%; in [4], -0.36%; in assay [5], -0.05%; in assay [6], 0.92%. In addition, the inhibition is 2.21% in [7], -0.99% in [8], -0.47% in assay [9] and -1.51% in assay [10].

On to `Cn1c(-c2nonc2N)nc2cnccc21`, for which the inhibition was determined as 4.41% in [1]; 0.78% in [2]; 4.88% in assay [3]; 2.34% in assay [4]; 5.84% in assay [5]; 3.19% in [6]. For the same compound, the inhibition in assay [7] came out at 6.4%; in assay [8], 0.12%; in assay [9], 0.97%; in assay [10] it was 3.13%.

Regarding `Cc1nnc(-c2cccc(-c3ccc(C(=O)NCC4CC4)cc3)c2)o1`, the inhibition in assay [1] came out at 4.4%; in assay [2] it was 3.1%; in assay [3], 2.61%; in [4], 0.57%; in assay [5], 2.35%; in [6], 6.6%. Further, the inhibition in [7] was 3.96%; in assay [8], -0.22%; in assay [9] it was 0.22%; in assay [10] it was 5.78%.

For the compound `Cc1cc(O)cc(C)c1/C=C/c1cncc(C(N)=O)c1`, the inhibition turned out to be 3.4% in assay [1]; 0.73% in assay [2]; 2.46% in assay [3]; 3.32% in assay [4]; 15% in [5]; 2.91% in assay [6]. In addition, the inhibition worked out at 9.42% in [7], 4.14% in assay [8], 1.23% in assay [9] and 7.97% in [10].

Regarding `Nc1nccc(-c2c(-c3ccc(F)cc3)ncn2C2CCNCC2)n1`, the inhibition in assay [1] was -2.2% and 1.34%; in assay [2], 3.5% and 3.71%; in assay [3], 8.02% and 2.99%; in assay [4], 1.03% and 0.08%; in assay [5], 5.8% and 0.48%; in assay [6], 1.95% and 0.03%. Further, the inhibition is 7.44% and 0.24% in [7]; -0.73% and -0.33% in assay [8]; 0.76% and -0.11% in assay [9]; -5.11% and -1.58% in [10].

Consider `CNC(=O)c1ncccc1Nc1nc(Nc2cc3c(cc2OC)CCCN3C(=O)CN(C)C)nc2[nH]ccc12`, for which the inhibition in [1] was found to be 8.1%; in [2], 5.36%; in [3] it was 8.33%; in assay [4], 3.14%; in assay [5], 4.58%; in assay [6], 3.37%. Further, the inhibition in assay [7] turned out to be 4.64%; in assay [8] it was 1.94%; in assay [9], 12.9%; in assay [10], 4.09%.

Turning to `Cc1ccc(-c2cc3c(NC(=O)C4CC4)ncnc3o2)cc1`, the inhibition was found to be 5.09% in assay [1]; 2.09% in assay [2]; 6.68% in [3]; 2.59% in assay [4]; 4.69% in assay [5]; 2.82% in assay [6]. Moreover, the inhibition stood at 4.69% in assay [7], 0.92% in assay [8], 1.61% in assay [9] and 4.04% in [10].

With `FC(F)(F)CNc1nccc(-c2cnn3ncccc23)n1`, the inhibition in assay [1] stood at 2.02%; in assay [2] it was 2.93%; in assay [3], 1.68%; in [4] it was 1.54%; in assay [5], 4.3%; in [6], 3.14%. The inhibition came to 5.75% in assay [7], 0.18% in [8], 0.52% in assay [9] and 0.49% in assay [10].

As for `CCCNc1cccc(-n2ncc3c(N/N=C/c4ccncc4)ncnc32)c1`, the inhibition in assay [1] is 2.07%; in [2], 5.36%; in assay [3], 36.3%; in assay [4] it was 2.58%; in [5], 24.7%; in assay [6], 4.13%. Moreover, the inhibition in assay [7] is 29%; in [8] it was 0.76%; in assay [9], 1.66%; in assay [10] it was 1.4%.
